Results as given in PubChem BioAssay (NCI).
Compounds without any hit were thinned out: in the full panel of roughly 79,000, 15% have a hit. Active and inactive are the calls of the source. Rule as the data show it: active = growth inhibition above about 70%; inactive = the rest.

Assays:
[1] = NCI Yeast Anticancer Drug Screen. Data for the mec2-1 strain (AID 157); settings: S. cerevisiae mec2-1 strain, hits give high values
How it was run: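 Vehicle-treated cultures served as reference for growth inhibition of compound-exposed mec2-1 yeast.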

[2] = NCI Yeast Anticancer Drug Screen. Data for the rad14 strain (AID 159);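 also: 0% = growth of vehicle-treated control cultures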; settings: S. cerevisiae rad14 strain growth inhibition, hits give high values
How it was run: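 Screen for anticancer potential: a yeast strain altered in DNA damage repair is grown with compound, and reduced growth is quantified against vehicle controls.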

[3] = NCI Yeast Anticancer Drug Screen. Data for the sgs1 mgt1 strain (AID 161);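 also: 0% = growth of cultures given vehicle only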; settings: S. cerevisiae sgs1 mgt1 strain, hits give high values
How it was run: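 Mutant yeast exposed to compound; growth scored against vehicle-only wells.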

[4] = NCI Yeast Anticancer Drug Screen. Data for the cln2 rad14 strain (AID 165);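 also: 0% = growth equal to vehicle treated cultures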; settings: S. cerevisiae cln2 rad14 strain, hits give high values
How it was run: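 Each compound was tested on cln2 rad14 yeast. Inhibition of growth was calculated against vehicle-exposed controls.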

[5] = NCI Yeast Anticancer Drug Screen. Data for the bub3 strain (AID 167); settings: S. cerevisiae bub3 mutant strain, hits give high values
How it was run: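 Screening used yeast with an engineered genetic alteration affecting cell cycle control. Compound-exposed cultures were compared with vehicle cultures, and reduced growth was taken as inhibition.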

[6] = NCI Yeast Anticancer Drug Screen. Data for the wt2 strain (AID 169);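 also: 0% = growth of vehicle-treated yeast cultures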; settings: S. cerevisiae wt2 strain growth inhibition, hits give high values
How it was run: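 Inhibition of yeast growth was determined after compound treatment, normalised to controls receiving only vehicle.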

[7] = NCI Yeast Anticancer Drug Screen. Data for the mlh1 strain (AID 171);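 also: 0% = growth of vehicle-treated control cultures of the same strain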; settings: S. cerevisiae mlh1 strain growth inhibition, hits give high values
How it was run: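 Vehicle-normalised growth inhibition of a repair- or checkpoint-altered yeast strain following compound treatment.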

[8] = NCI Yeast Anticancer Drug Screen. Data for the sgs1 strain (AID 173);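 also: 0% = growth of vehicle-only control cultures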; settings: S. cerevisiae sgs1 mutant, hits give high values
How it was run: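 Screen format: yeast with repair or checkpoint alterations, compound exposure, growth read relative to vehicle.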

[9] = NCI Yeast Anticancer Drug Screen. Data for the mlh1 rad18 strain (AID 175); settings: S. cerevisiae mlh1 rad18 strain growth inhibition, hits give high values
How it was run: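 Vehicle-treated cultures served as the reference for growth inhibition in a yeast strain carrying DNA damage repair alterations exposed to each compound.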

[10] = NCI Yeast Anticancer Drug Screen. Data for the rad52 strain (AID 147);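 also: 0% = growth of vehicle-treated control cultures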; settings: S. cerevisiae rad52 mutant growth inhibition, hits give high values
How it was run: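 Vehicle-treated cultures served as the reference for growth inhibition of compound-exposed yeast bearing a DNA repair mutation.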

[11] = NCI Yeast Anticancer Drug Screen. Data for the wt1 strain (AID 149);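 also: 0% = growth of vehicle-treated wt1 cultures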; settings: S. cerevisiae wt1 strain (SPY 50644) growth inhibition, hits give high values
How it was run: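 Using yeast strain wt1, compound-induced growth inhibition was determined against vehicle-treated cultures.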

[12] = NCI Yeast Anticancer Drug Screen. Data for the rad50EPP+ strain (AID 151);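 also: 0% = growth of vehicle-treated control cultures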; settings: S. cerevisiae rad50 mutant strain, hits give high values
How it was run: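 In this screen, rad50EPP+ yeast were exposed to compounds. Growth inhibition was scored against vehicle-treated controls.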

[13] = NCI Yeast Anticancer Drug Screen. Data for the mgt1 strain (AID 153); settings: S. cerevisiae mgt1 mutant growth inhibition, hits give high values
How it was run: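 mgt1 strain exposed; growth vs vehicle control recorded as inhibition.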

[14] = NCI Yeast Anticancer Drug Screen. Data for the rad50 strain (AID 155);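 also: 0% = growth of vehicle-only cultures of the same strain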; settings: S. cerevisiae rad50 strain growth inhibition, hits give high values
How it was run: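 Relative growth inhibition (compound vs vehicle) was measured in yeast with a defined repair-gene alteration.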

[15] = NCI Yeast Anticancer Drug Screen. Data for the rad18 strain (AID 177); settings: S. cerevisiae rad18 mutant growth inhibition, hits give high values
How it was run: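 Test articles were incubated with altered yeast defective in DNA damage repair. Results are given as inhibition of growth versus vehicle.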

[16] = at 5.0 µM (retest, dose inferred, filed as 0.5)
[17] = at 50.0 µM (retest, dose inferred, filed as 5.0)

Measured: growth inhibition

O=C1/C(=C/c2ccccc2)CCCC1CN1CCCCC1 (centres undefined)
inactive: [1]; [16] 32% | [1]; at 11.0 µM 34% | [1]; at 33.0 µM 48% | [1]; at 100.0 µM 57% | [2]; at 1.2 µM 48% | [3]; [16] 40% | [4]; [16] 65% | [4]; [17] 69% | [5]; at 1.2 µM 30% | [5]; at 3.7 µM 53% | [5]; [16] 12% | [6]; at 1.2 µM 19% | [6]; at 3.7 µM 31% | [6]; at 11.0 µM 51% | [7]; at 1.2 µM 4% | [7]; at 3.7 µM 16% | [7]; at 11.0 µM 26% | [7]; at 33.0 µM 34% | [7]; at 100.0 µM 38% | [8]; at 1.2 µM 29% | [8]; at 3.7 µM 42% | [8]; at 11.0 µM 67% | [9]; [16] 43%
active: [1]; [17] 74% | [1]; at 50.0 µM 75.2% | [2]; at 3.7 µM 70% | [2]; at 11.0 µM 92% | [2]; at 33.0 µM 98% | [2]; at 100.0 µM 98% | [3]; [17] 80% | [3]; at 50.0 µM 85.7% | [4]; at 50.0 µM 75.4% | [5]; at 11.0 µM 79% | [5]; at 33.0 µM 95% | [5]; [17] 83% | [5]; at 50.0 µM 82.9% | [5]; at 100.0 µM 97% | [6]; at 33.0 µM 79% | [6]; at 100.0 µM 87% | [8]; at 33.0 µM 86% | [8]; at 100.0 µM 91% | [9]; [17] 75% | [9]; at 50.0 µM 74.7%

CCOC(=O)c1cc([N+](=O)[O-])c(Sc2ncnc3nc[nH]c23)c([N+](=O)[O-])c1
inactive: [10]; at 1.2 µM 0% | [10]; at 3.7 µM 0% | [10]; at 11.0 µM 34% | [11]; at 1.2 µM -22% | [11]; at 3.7 µM -26% | [11]; at 11.0 µM -6% | [11]; at 33.0 µM 62% | [12]; at 1.2 µM -8% | [12]; at 3.7 µM -8% | [12]; at 11.0 µM -5% | [12]; at 33.0 µM 6% | [12]; at 100.0 µM 22% | [13]; at 1.2 µM -20% | [13]; at 3.7 µM -29% | [13]; at 11.0 µM 16% | [14]; at 1.2 µM -40% | [14]; at 3.7 µM -18% | [14]; [16] 31% | [14]; at 11.0 µM 11% | [14]; [17] 63% | [14]; at 50.0 µM 17.4% | [1]; at 1.2 µM -22% | [1]; at 3.7 µM -13% | [1]; [16] 29% | [1]; at 11.0 µM 38% | [1]; at 50.0 µM 58% | [2]; at 1.2 µM -34% | [2]; at 3.7 µM -23% | [2]; at 11.0 µM -3% | [3]; [16] 6% | [3]; [17] -13% | [3]; at 50.0 µM 56% | [4]; [16] -5% | [4]; [17] -64% | [4]; at 50.0 µM 60.3% | [5]; at 1.2 µM -19% | [5]; at 3.7 µM -7% | [5]; [16] 7% | [5]; at 11.0 µM 43% | [5]; [17] 34% | [5]; at 50.0 µM 33.1% | [6]; at 1.2 µM -31% | [6]; at 3.7 µM -25% | [6]; at 11.0 µM 2% | [6]; at 33.0 µM 46% | [8]; at 1.2 µM 13% | [8]; at 3.7 µM 13% | [8]; at 11.0 µM 41% | [9]; [16] 55% | [15]; at 1.2 µM -17% | [15]; at 3.7 µM 9% | [15]; at 11.0 µM 55%
active: [10]; at 33.0 µM 79% | [10]; at 100.0 µM 90% | [11]; at 100.0 µM 92% | [13]; at 33.0 µM 81% | [13]; at 100.0 µM 89% | [14]; at 33.0 µM 75% | [14]; at 100.0 µM 89% | [1]; at 33.0 µM 89% | [1]; [17] 75% | [1]; at 100.0 µM 91% | [2]; at 33.0 µM 72% | [2]; at 100.0 µM 87% | [5]; at 33.0 µM 88% | [5]; at 100.0 µM 88% | [6]; at 100.0 µM 85% | [8]; at 33.0 µM 71% | [8]; at 100.0 µM 87% | [9]; [17] 89% | [9]; at 50.0 µM 86.2% | [15]; at 33.0 µM 82% | [15]; at 100.0 µM 84%

CNC(=O)OCc1c(COC(=O)NC)c2n(c1C)-c1ccc(OC)cc1CCC2
inactive: [10]; at 1.2 µM -18% | [10]; at 3.7 µM -24% | [10]; at 11.0 µM -20% | [11]; at 1.2 µM -45% | [11]; at 3.7 µM -53% | [11]; at 11.0 µM -57% | [12]; at 1.2 µM -6% | [12]; at 3.7 µM -7% | [12]; at 11.0 µM -8% | [12]; at 33.0 µM 6% | [12]; at 100.0 µM 15% | [13]; at 1.2 µM -32% | [13]; at 3.7 µM -35% | [13]; at 11.0 µM -34% | [14]; at 1.2 µM -35% | [14]; at 3.7 µM -38% | [14]; [16] 25% | [14]; at 11.0 µM -43% | [1]; at 1.2 µM -61% | [1]; at 3.7 µM -29% | [1]; [16] 2% | [1]; at 11.0 µM -52% | [2]; at 1.2 µM -36% | [2]; at 3.7 µM -16% | [2]; at 11.0 µM -23% | [3]; [16] 17% | [4]; [16] 45% | [5]; at 1.2 µM -16% | [5]; at 3.7 µM -26% | [5]; [16] 45% | [5]; at 11.0 µM -30% | [6]; at 1.2 µM 8% | [6]; at 3.7 µM 9% | [6]; at 11.0 µM -7% | [6]; at 33.0 µM 66% | [7]; at 1.2 µM -42% | [7]; at 3.7 µM -31% | [7]; at 11.0 µM -47% | [8]; at 1.2 µM -15% | [8]; at 3.7 µM -15% | [8]; at 11.0 µM -16% | [9]; [16] 17% | [15]; at 1.2 µM -45% | [15]; at 3.7 µM -43% | [15]; at 11.0 µM -48%
active: [10]; at 33.0 µM 96% | [10]; at 100.0 µM 99% | [11]; at 33.0 µM 96% | [11]; at 100.0 µM 100% | [13]; at 33.0 µM 98% | [13]; at 100.0 µM 99% | [14]; at 33.0 µM 95% | [14]; [17] 99% | [14]; at 50.0 µM 85.7% | [14]; at 100.0 µM 99% | [1]; at 33.0 µM 95% | [1]; [17] 99% | [1]; at 50.0 µM 89.1% | [1]; at 100.0 µM 99% | [2]; at 33.0 µM 98% | [2]; at 100.0 µM 100% | [3]; [17] 99% | [3]; at 50.0 µM 90% | [4]; [17] 98% | [4]; at 50.0 µM 88.2% | [5]; at 33.0 µM 97% | [5]; [17] 100% | [5]; at 50.0 µM 87.2% | [5]; at 100.0 µM 99% | [6]; at 100.0 µM 98% | [7]; at 33.0 µM 98% | [7]; at 100.0 µM 99% | [8]; at 33.0 µM 95% | [8]; at 100.0 µM 99% | [9]; [17] 98% | [9]; at 50.0 µM 86.9% | [15]; at 33.0 µM 96% | [15]; at 100.0 µM 98%
